High-throughput results deposited in PubChem by several laboratories.
H9c2 protect: myocardial damage modulation in H9c2 cells. H9c2 cardiomyocytes, H2O2 injury protection, ATPLite, 2 h. protection from H2O2 cell death, % at 20 µM. 360,000 compounds, 0.63% hits. AID 588492;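 active = compounds giving at least 50% protection of heart cells from peroxide-induced death in the single-dose screen, raw or plate-pattern-corrected value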;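 also: 0% = DMSO wells with peroxide and 100% = DMSO wells without peroxide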
AI-2 QS modul: modulates the Vibrio harveyi AI-2 quorum sensing system; 300,000 compounds, 0.4% hits; activity change, % at 7.5 µM; Vibrio harveyi JMH597 AI-2 luminescence/OD600 ratio, 9 h; stronger effect = lower value; strain lacks LuxN and CqsS sensors; 0 = neutral-control median; in the data active = activity change below about -75%, passing the limit was not always enough;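 also: luminescence divided by OD600 gain over 9 h not by final OD600 alone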
AHR activator: human AHR activation; P35869; AHR-responsive luciferase reporter cells, luminescence; activation, % at 5 µM; 320,000 compounds, 2.5% hits; AID 2796; in the data active = activation above about 47%;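 also: 0% = vehicle wells and 100% = reference agonist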
GRIN3A LBD mod: modulates the human NR3A ligand-binding domain | NR3A LBD differential scanning fluorimetry, Tm shift; 0% = protein alone, 100% = glycine-bound protein | Tm shift relative to glycine control, % at 25 µM | 340,000 compounds, 2.5% hits | AID 1259313;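 active = melting temperature shift of at least 10% of the positive control shift, at one fixed dose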
Mot1-301 SUMO: blocks SUMOylation pathway, rescuing yeast Mot1-301 growth; growth rescue, % at 18.8 µM; AID 2716; 320,000 compounds, 1% hits; S. cerevisiae Mot1-301 growth rescue, ATP luminescence, 38.5C; percent above DMSO median, 100 means doubled;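 active = every valid replicate shows activation above 250% relative to neutral control wells; inactive = the rest, any valid replicate at or below 250%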;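 also: OY570 slx delta 5 strain wells were the positive control but not used for scaling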
NTR1 agonist: activates human neurotensin receptor 1; 330,000 compounds, 0.17% hits; P30989; NTR1-U2OS beta-arrestin-GFP spot imaging, agonist mode; activation, % at 20 µM; AID 493036;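 active = activation at or above 40% of the spot to cytoplasm intensity ratio, with at least 20 cells analyzed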;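 also: 0% = DMSO without peptide and 100% = 100 nM NTR1 peptide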
Target sequence (P30989 whole entry, looked up): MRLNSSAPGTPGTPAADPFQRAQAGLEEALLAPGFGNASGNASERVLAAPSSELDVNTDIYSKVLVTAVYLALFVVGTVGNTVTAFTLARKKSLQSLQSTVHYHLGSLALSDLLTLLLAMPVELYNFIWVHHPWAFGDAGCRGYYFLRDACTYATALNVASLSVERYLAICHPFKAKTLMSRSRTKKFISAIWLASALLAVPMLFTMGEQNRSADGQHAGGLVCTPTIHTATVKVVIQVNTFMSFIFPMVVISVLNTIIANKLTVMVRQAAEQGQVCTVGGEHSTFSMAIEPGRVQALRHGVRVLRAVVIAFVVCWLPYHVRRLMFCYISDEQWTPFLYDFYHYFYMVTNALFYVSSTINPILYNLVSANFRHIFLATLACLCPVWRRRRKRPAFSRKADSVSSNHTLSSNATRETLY
* = called active by the depositor; / = not tested or not shown. A selection: hits, their analogues and other compounds. The true share with any hit is near 6.2%.

SMILES | H9c2 protect | AI-2 QS modul | AHR activator | GRIN3A LBD mod | Mot1-301 SUMO | NTR1 agonist
Cc1ccc(CNc2ccc3c(c2)nc(C)n3C)cc1 | -8.0 | -2.5 | 56.8* | -0.8 | 8.2 | 0.2
Cc1nn(-c2ccccc2)c(Cl)c1C(=O)OC(C)C(=O)Nc1ccc2c(c1)OCO2 (stereo not given) | -1.8 | 29.7 | 65.6* | -5.8 | 117.8 | -3.0
COCCNC(=O)C(OC(=O)c1ccco1)c1ccccc1F (stereo not given) | -0.7 | 2.5 | 0.1 | -2.2 | -13.6 | -0.7
C/C(=N\NC(=O)COc1cccc(Br)c1)c1ccc2c(c1)OCCO2 | -3.7 | / | 5.6 | -0.4 | 19.0 | 2.7
COc1ccc(-c2cc(=O)[nH]c(=S)[nH]2)cc1 | -0.4 | 37.0 | 2.2 | 0.8 | 35.4 | -2.2
Cc1cccc(NC(=O)c2ccc3ccccc3n2)c1C | -26.1 | 1.1 | 57.5* | 0.9 | / | -2.5
Cc1c(C(=O)N2CCN(S(=O)(=O)c3ccccc3)CC2)oc2ccc(Br)cc12 | -5.5 | / | -4.1 | 0.4 | / | 6.5
Cc1cccc(NS(=O)(=O)c2ccc(C(=O)N3CCCCCC3)cc2)c1C | -12.8 | -4.1 | -3.0 | -0.8 | 215.2 | 4.6
Nc1nonc1-n1nnc(C(=O)N/N=C/c2ccc(OCc3ccccc3)cc2)c1CNc1ccccc1 | 9.6 | 20.5 | 0.9 | 31.2* | 2.4 | 3.1
Cc1[nH]nc(N=Cc2c(O)n(C)c(=O)n(C)c2=O)c1-c1ccccc1 | / | -2.9 | 0.4 | 0.3 | -27.9 | 0.8
COc1cccc(/C=N/Nc2ncnc3c2[nH]c2ccc(C)cc23)c1OC | -8.8 | -4.2 | 62.1* | 2.4 | -27.5 | 4.4
CCOC(=O)[C@H](C)N1[C@H](C)[C@H](c2ccccc2)Oc2ccc(Cl)cc2S1(=O)=O | -23.9 | / | / | 0.2 | / | /
COc1ccc(C(=O)Nc2cc(C)nn2-c2nc3ccccc3[nH]2)c(OC)c1 | 63.2* | 42.0 | 35.9 | 1.6 | / | 22.6
CCOCCCNS(=O)(=O)c1ccc(NC(=O)c2ccc(OC)c([N+](=O)[O-])c2)cc1 | -4.9 | 19.5 | -1.1 | 16.6* | -0.3 | 2.2
CCN(CC(=O)NCc1cccs1)CC(=O)Nc1cccc(S(N)(=O)=O)c1 | 12.5 | / | -1.2 | -3.0 | / | 1.6
CSc1ncccc1C(=O)OCC(=O)NC(C)CCc1ccccc1 (stereo not given) | -3.4 | / | -0.2 | 1.6 | 1.4 | -0.6
CC(Sc1n[nH]c(-c2cccs2)n1)C(=O)N1CCCC1 (stereo not given) | -3.7 | / | 5.5 | -1.0 | -15.7 | -0.7
CC1(C(=O)NS(=O)(=O)c2ccc(Br)cc2)CCN1C(=O)Cc1ccsc1 (stereo not given) | 6.6 | / | / | / | / | /
CCc1cccc(NC(=O)c2ccc(NS(=O)(=O)c3c(C)noc3C)cc2)c1 | -9.8 | 16.7 | 12.9 | 28.9* | 54.1 | -3.3
O=C(CN1C(=O)c2cccc3cccc1c23)Nc1cccnc1 | 18.5 | -73.3 | 53.8* | 2.4 | -3.1 | -0.5
O=C(COc1ccc(F)cc1Cl)Nc1nc(-c2ccccn2)cs1 | 61.4* | 49.4 | 19.5 | / | 210.6 | 2.5
COc1ccc(C(=O)Nc2ccc(NC(=O)c3cccs3)cn2)cc1 | 0.6 | 38.3 | -9.3 | 17.0* | 3.6 | 0.1
COc1ccc(Nc2nc(N3CCCC3)nc(N3CCCC3)n2)c(OC)c1 | -14.6 | 14.4 | -0.6 | 2.6 | / | 6.8
CC(=O)Nc1cccc(-c2csc(C(C)(O)c3ccc(F)c(F)c3)n2)c1 (stereo not given) | -5.9 | / | / | / | / | /
COc1cc(-c2cc3nc(NCCOc4ccccc4)ccn3n2)cc(OC)c1OC | 92.2* | / | / | / | / | /
SMILES | H9c2 protect | AI-2 QS modul | AHR activator | GRIN3A LBD mod | Mot1-301 SUMO | NTR1 agonist
COc1ccc(/C=N/NC(=O)c2sc(C)nc2C)cc1 | 2.0 | 11.9 | 55.9* | -0.6 | -3.2 | 0.0
O=C(Nc1ccc(NC(=O)C2CCCCC2)cn1)c1ccco1 | -38.3 | 33.2 | 5.6 | 15.8* | 7.8 | 3.1
CCCCn1c(N)c(N(CC(C)C)C(=O)C2CC(=O)N(c3ccc(CC)cc3)C2)c(=O)[nH]c1=O (stereo not given) | 1.2 | 7.4 | 3.1 | 4.5 | -15.5 | -0.5
O=C(O)c1ccc(N=N/C(=N\Nc2ccc(C(=O)O)cc2)c2ccccc2)cc1 | 0.1 | 18.8 | 6.5 | 23.2* | -0.5 | 0.9
CCCN1C(=O)/C(=C\c2nc3ccccc3c(=O)[nH]2)c2ccccc21 | 65.7* | / | / | 0.2 | / | /
O=c1[nH]c(C2CCN(S(=O)(=O)c3ccc(S(=O)(=O)NC4CC4)cc3)CC2)nc2c1nnn2Cc1ccc(F)cc1 | -4.1 | 2.7 | -1.4 | 10.5* | 53.8 | 1.7
CCCCN1C(=O)C(CC(=O)NCCCN(C)C)CC(C(=O)N2CCOCC2)=C1C (stereo not given) | 8.7 | / | / | / | / | /
CCCN(CC(=O)Nc1ccccc1C)C(=O)C1CC(=O)N(Cc2ccccc2)C1 (stereo not given) | -3.3 | 29.7 | 9.8 | 0.3 | -15.4 | 0.9
CC(/C=C1\SC(=S)N(CCC(=O)Nc2ccc(O)cc2)C1=O)=C\c1ccccc1 | -5.4 | 38.8 | -0.8 | 14.2* | -7.0 | 0.6
O=C(COC(=O)c1cccc(NS(=O)(=O)/C=C/c2ccccc2)c1)Nc1ccccc1OC(F)F | -6.4 | 39.9 | 5.5 | 18.6* | 24.1 | 0.4
COc1cc([N+](=O)[O-])cc(/C=N/NC(=O)c2ccc(NC(=O)c3ccc(C)cc3)cc2)c1O | 16.9 | 27.3 | / | 20.9* | / | 1.3
CC(=O)Nc1ccc(S(=O)(=O)N(C)Cc2cnn(C)c2)cc1 | 1.7 | 0.0 | -1.3 | 0.2 | -17.3 | -0.1
O=C(N/N=C/c1cc([N+](=O)[O-])ccc1O)c1c[nH]c2ccccc12 | 47.7 | -35.8 | 21.0 | 27.2* | / | 5.1
CC(=O)N1c2cc3ccccc3cc2N(C(C)=O)c2cc3ccccc3cc21 | -5.0 | / | / | -0.5 | / | /
O=C(Nc1ccc(F)cc1)C(Sc1nc2ccccc2[nH]1)c1ccccc1 (stereo not given) | -7.7 | 4.7 | 69.3* | -15.8 | -7.1 | 5.4
O=C1C=CC(=O)N1c1ccc2c(c1)Cc1cc(F)ccc1-2 | -20.4 | / | / | 2.2 | / | /
CN(CC(=O)Nc1ccccc1C(F)(F)F)C(=O)c1ccc2c(=O)n3c(nc2c1)CCC3 | 16.1 | / | 0.6 | 1.0 | -4.0 | -1.9
Oc1ccc(C[C@H]2CNC(=S)N2CC2CCCN2C[C@H](Cc2ccc(O)cc2)N2C[C@H](Cc3ccccc3)N(CC3CCCCC3)C2=S)cc1 (stereo not given in full) | -13.9 | / | / | 32.6* | / | /
CN(C)c1cc2c3ccccc3n(C)c2cc1N | 1.6 | / | / | -0.6 | / | /
COc1ccc(-c2nc(-c3ccccc3)c(-c3cccs3)[nH]2)cc1OC | 26.4 | 23.0 | 81.3* | -3.3 | 141.5 | 7.9
CCn1c2ccccc2c2cc(NC(=O)CSc3nnc(-c4ccccc4OC)n3N)ccc21 | 8.8 | 5.6 | 57.0* | -7.4 | -9.7 | 2.8
Cc1cc(C)cc(NCc2cc(=O)oc3cc(C)c(O)cc23)c1 | -6.5 | 18.1 | 16.3 | 5.2 | -13.4 | 3.2
NC(=O)CSc1nc2ccccc2c(=O)n1-c1ccccc1 | 1.8 | 27.7 | 2.1 | 0.7 | -5.0 | -1.7
